Bioassay records as filed in PubChem.
Hits are enriched below; roughly 1.9% of the tested compounds scored in any of these assays.
MLLE-PAM2 inh: blocks PAM2 peptide binding to the PABP1 MLLE domain | 360,000 compounds, 0.36% hits | P11940 | inhibition, % at 20 µM | GST-MLLE / FITC-PAM2 fluorescence polarization; in the data active means inhibition above about 35%, passing the limit was not always enough;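 further: plate controls were DMSO wells with GST-MLLE for no effect and wells lacking GST-MLLE protein for full effect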
Target sequence (P11940 whole entry, looked up, the tested form may be a part): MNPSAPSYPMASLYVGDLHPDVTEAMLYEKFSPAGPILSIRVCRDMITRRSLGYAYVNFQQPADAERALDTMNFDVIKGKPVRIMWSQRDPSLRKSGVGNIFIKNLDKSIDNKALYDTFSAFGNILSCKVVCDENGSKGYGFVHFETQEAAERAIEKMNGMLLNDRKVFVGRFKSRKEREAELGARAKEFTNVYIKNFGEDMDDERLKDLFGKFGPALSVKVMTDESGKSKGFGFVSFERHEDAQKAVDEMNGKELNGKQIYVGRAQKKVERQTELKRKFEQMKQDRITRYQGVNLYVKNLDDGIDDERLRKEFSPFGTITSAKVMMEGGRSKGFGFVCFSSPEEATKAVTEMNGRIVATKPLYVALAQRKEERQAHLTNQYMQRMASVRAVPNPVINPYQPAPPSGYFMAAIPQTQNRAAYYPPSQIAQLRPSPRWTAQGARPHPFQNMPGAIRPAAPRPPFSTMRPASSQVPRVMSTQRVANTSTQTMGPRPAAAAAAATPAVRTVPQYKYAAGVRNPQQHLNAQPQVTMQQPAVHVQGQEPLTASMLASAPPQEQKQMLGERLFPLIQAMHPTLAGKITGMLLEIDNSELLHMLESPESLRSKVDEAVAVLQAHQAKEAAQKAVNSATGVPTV
14-3-3 Bad inh: disrupts binding of bovine 14-3-3 zeta to phospho-Bad peptide; P63103; TR-FRET 14-3-3zeta/Dy647-pBad peptide displacement, 1 h; inhibition, % at 21.7 µM; 220,000 compounds, 0.71% hits; AID 781;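 active means inhibition above about 70%, limit read from the data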;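 further: 0% = full 14-3-3 plus peptide FRET controls and 100% = background without 14-3-3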
eIF4E-4G inh: eIF4E/eIF4G interaction inhibition in translation initiation | TR-FRET eIF4E-eIF4GI(517-606) binding, 2 h | inhibition, % at 21.7 µM | 220,000 compounds, 0.37% hits | AID 782;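 active means inhibition above about 30%, limit read from the data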;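 further: 0% = full FRET control wells and 100% = background wells lacking eIF4GI fragment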
PABP polyA inh: PABP-poly(A) binding inhibition | AID 2014 | 290,000 compounds, 1% hits | PABP-poly(A) RNA binding, fluorescence polarization | P11940 | calls only at 35 µM;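 further: calls also rest on retests at 20 µM and on dose response follow-up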
eIF4H FP inh: inhibitors of RNA binding by human eIF4H; AID 2012; eIF4H fluorescence polarization binding assay; Q15056; 290,000 compounds, 0.94% hits; inhibition, % at 35 µM;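 further: calls also rest on retests at 20 µM and on dose response follow-up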
An asterisk follows results filed as active; i = inactive; ? = inconclusive; . = not tested or not shown; + = active, no number; ! = not active in a repeat; [ ] = another dose, or the depositor's remark. Unless noted, how the calls were made is not given here.

SMILES | MLLE-PAM2 inh | 14-3-3 Bad inh | eIF4E-4G inh | PABP polyA inh | eIF4H FP inh
COc1ccc(N2C(=O)/C(=C/c3ccc(C)o3)C(=O)NC2=S)cc1 | -21.8 | . | . | i | 11.5
C=CCn1c(O)c(/C=C2\C=Nc3ccccc32)c(=O)[nH]c1=O | -43.8 | -6.3 | 0.4 | + | ?
COc1cc(/C=C2\C(=O)NC(=O)N(c3ccccc3)C2=O)c([N+](=O)[O-])cc1OC | 49.4* | -2.6 | 4.5 | i | 31.2
CN(C)c1ccc(/C=C2\C(=O)NC(=O)N(Cc3ccc(F)cc3)C2=O)cc1 | -65.4 | 8.3 | -0.2 | + | ?
C=CCn1c(O)c(C(CC)=Nc2ccc(C(=O)O)cc2)c(=O)[nH]c1=O | -1.3 | -9.7 | -3.5 | i | 19.6
O=C1NC(=S)N(c2ccc(F)cc2)C(=O)/C1=C/c1ccco1 | . | . | . | i | 49.8
CCCCCCC(=O)N/N=C/c1c(O)n(CCCC)c(=S)[nH]c1=O | -17.2 | -9.5 | 3.1 | i | 4.0
COc1ccc(CC2C(=O)NC(C)C(=O)N(C)C3C(=O)N(C)C(Cc4ccc(O)c(c4)Oc4ccc(cc4)C3O)C(=O)NC(C)C(=O)NC(C)C(=O)N2C)cc1 (stereo not drawn) | 6.1 | . | . | . | .
CN1CC=C2C(C#N)=C(N)C(C#N)(C#N)C(c3ccncc3)C2C1 (stereo not drawn) | 96.3 | . | . | + | 121.5*
CCCCn1c(O)c(C(CC)=Nc2ccc(C(=O)O)cc2)c(=O)[nH]c1=O | -3.2 | 6.4 | -0.7 | i | 61.7*
CCCC[N+]12CCC(CC1)C(C(O)(c1ccccc1)c1ccccc1)C2 (stereo not drawn) | -106.6 | 3.5 | -0.1 | i | +
c1ccc(CCn2nnnc2CN2CCC(n3nnc4ccccc43)CC2)cc1 | 0.7 | -1.0 | 1.4 | i | 1.9
CC(C)N(C(=O)CCl)c1ccccc1 | -4.0 | . | . | . | .
O=c1[nH]c(=S)n(C2CC2)c(O)c1C=Nc1ccc2c(c1)OCO2 | 6.2 | -5.7 | -3.3 | i | 68.1*
CCOc1cc2c(cc1OCC)-n1cccc1C(c1ccccc1OC)NC2 (stereo not drawn) | -5.9 | . | . | i | 1.6
CCC1CN2CCc3cc(OC)c(OC)cc3C2CC1CC1NCCc2c1[nH]c1ccc(O)cc21 (stereo not drawn) | -1.1 | . | . | . | .
O=C1NC(=S)N(c2ccc(F)cc2)C(=O)/C1=C\c1ccoc1 | -78.7 | 76.1* | 33.9* | i | ?
CC(C)N1C(=O)CC2(CC[N+](C)(CCOC(=O)C(O)(c3ccccc3)c3ccccc3)CC2)C1=O (stereo not drawn) | -106.9 | 6.7 | 0.9 | + | 1.2*
Cn1c(O)c(C(=O)c2ccccc2)c(=O)n(C)c1=O | 6.5 | 38.6 | -3.2 | + | 55.8*
Cc1ccc(-n2c(=S)[nH]c3ccccc3c2=O)cc1F | 8.8 | . | . | . | .
CN(C)Cc1c[nH]c2ccccc12 | 10.0 | . | . | . | .
COc1ccc(C2CC(c3c(O)n(CCc4ccccc4)c(=O)[nH]c3=O)=NN2)cc1OC (stereo not drawn) | -9.2 | -15.5 | -6.3 | i | 1.8
CC[C@@H](CO)NC(=O)[C@@H]1C=C2c3cccc4c3c(cn4C)C[C@H]2N(C)C1 | 74.8*! | 33.3 | 10.4 | ? | ?
COc1ccc(N2C(=O)CC(=O)NC2=O)cc1 | -4.6 | -15.1 | -11.6 | + | ?
CCn1c(O)c(C(c2ccccn2)c2c(O)n(CC)c(=S)[nH]c2=O)c(=O)[nH]c1=S | 26.3 | 73.3* | 3.9 | i | 3.5
SMILES | MLLE-PAM2 inh | 14-3-3 Bad inh | eIF4E-4G inh | PABP polyA inh | eIF4H FP inh
COC(=O)C1C(O)CC2CCC1N2C (stereo not drawn) | -2.0 | . | . | . | .
CCN1C(=O)/C(=C\c2ccc([N+](=O)[O-])s2)C(=O)NC1=S | . | 94.3* | 24.1 | + | 52.0*
CCOc1ccccc1CN1CCCC(C(=O)c2cc(F)ccc2F)C1 (stereo not drawn) | -5.6 | . | . | i | -0.5
CC1N=C(c2ccccc2)c2cc(Br)ccc2NC1=O (stereo not drawn) | 2.5 | . | . | i | 14.2
CCC(CO)NC(=O)C1C=C2c3cccc4[nH]cc(c34)CC2N(C)C1 (stereo not drawn) | 82.2 | -2.3 | -1.3 | ? | ?
Cc1ccc(N2C(=O)CC(=O)NC2=O)cc1 | -17.1 | 4.8 | 0.2 | ? | ?
Cc1cccc(N2C(=O)NC(=O)/C(=C\C=C\c3ccco3)C2=O)c1 | -84.7 | 0.9 | -0.1 | ? | ?
CCN(CC)c1ccc(CN2CC=C(c3ccc(F)cc3)CC2)cc1 | 15.2 | 76.7* | 2.7 | i | -5.1
O=c1[nH]c(=S)n(Cc2ccco2)c(O)c1C=NCc1cccs1 | 20.7 | -8.2 | -3.6 | + | 52.7*
CC[C@@H](C(N)=O)N1CCCC1=O | . | 3.6 | 97.9* | i | 7.5
CCCCOc1ccc(CN2CCN(CC)CC2)cc1 | 1.6 | 85.7* | 5.9 | i | -8.8
Cc1ccc2cc(C=C(C#N)C#N)c(Cl)nc2c1 | 53.0* | 2.4 | 9.6 | i | ?
O=C1c2cccc3cccc(c23)C(=O)N1/N=C/c1c(O)n(-c2ccccc2)c(=O)[nH]c1=O | 6.0 | -0.3 | -3.0 | ? | ?
O=C1NC(=O)C2(Cc3ccccc3N3CCCC32)C(=O)N1 (stereo not drawn) | 19.9 | 9.2 | -1.1 | i | 12.5
Cc1ccc(/C=C2\C(=O)NC(=O)N(CCc3ccc(F)cc3)C2=O)o1 | -46.4 | -3.4 | 3.6 | + | ?
COc1ccc(CC2C(=O)N(c3ccccc3)C(=O)N(c3ccccc3)C2=O)c(OC)c1 | -15.1 | 34.9 | 1.2 | i | 9.2
CN(C)C1C(=O)C(C(N)=O)=C(O)C2(O)C(=O)C3=C(O)c4c(O)cccc4C(C)(O)C3C(O)C12 (stereo not drawn) | 20.6 | . | . | + | 98.9*
COC(=O)C1=C(c2ccccc2OCc2ccccc2)C[C@@H]2CC[C@H]1N2C(=O)NCCOc1ccccc1Cl | 15.2 | . | . | . | .
O=C(Nc1cccnc1)c1c(O)c2c(n(Cc3ccccc3)c1=O)CCCC2 | 6.4 | 7.7 | 61.2* | i | 2.9
OCCNc1c2c(nc3ccccc13)CCCC2 | 12.9 | 14.3 | -4.8 | i | -4.1
Cc1ccc(/C=C2\C(=O)NC(=S)N(c3cccc(F)c3)C2=O)o1 | -43.1 | . | . | + | 71.5
Cc1cc(N2CCCC2)ccc1C=C(C#N)C#N | 57.1 | -4.8 | -3.2 | i | ?
CN1CCN2c3ccc(N)cc3CC3(C(=O)NC(=O)NC3=O)C2C1 (stereo not drawn) | 17.6 | 95.8* | 93.5* | ? | 30.3
O=C1NCN(c2ccccc2)C12CCN(C(c1nnnn1Cc1ccccc1)C1CC1)CC2 (stereo not drawn) | -0.2 | . | . | . | .
C[n+]1c2ccccc2nc2ccc(NCCO)cc21 | 29.3 | . | . | + | 46.4
CCOC1=C(N2CC2)C(=O)C(OCC)=C(N2CC2)C1=O | 10.1 | . | . | . | .
BrCC(Br)C1CCC(Br)C(Br)C1 (stereo not drawn) | 9.5 | . | . | . | .
O=C1NCN(c2ccccc2)C12CCN(C(c1cc3ccccc3o1)c1nnnn1Cc1ccccc1)CC2 (stereo not drawn) | 3.1 | . | . | . | .
